Measured values: PubChem BioAssay (NCI)
This is part of a sample that, as a whole, favours compounds with a hit. Of some 83,000 tested, about 20% had one in any assay.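 Single-concentration screen, 48 h exposure, 96-well plates. Endpoint: percent growth. Below 10 = active.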 Active and inactive are the calls of the source.

Key:
Experiment in all cases: NCI-60 one-dose screen, 48 h (100 = growth as untreated, 0 = no growth, -100 = all killed)
Conditions in all cases: 10 µM unless noted
DU-145 prostate = system: DU-145 prostate
K-562 leukemia = system: K-562 leukemia
MALME-3M melanoma = system: MALME-3M melanoma
MDA-MB-231 breast = system: MDA-MB-231 breast
RXF 393 renal = system: RXF 393 renal
SF-268 CNS = system: SF-268 CNS
SF-295 CNS = system: SF-295 CNS
SF-539 CNS = system: SF-539 CNS
UACC-257 melanoma = system: UACC-257 melanoma
M14 melanoma = system: M14 melanoma
HCT-15 colon = system: HCT-15 colon
HT29 colon = system: HT29 colon
SNB-75 CNS = system: SNB-75 CNS
SNB-19 CNS = system: SNB-19 CNS
U251 CNS = system: U251 CNS
PC-3 prostate = system: PC-3 prostate
SK-MEL-5 melanoma = system: SK-MEL-5 melanoma
UACC-62 melanoma = system: UACC-62 melanoma
LOX IMVI melanoma = system: LOX IMVI melanoma
SK-MEL-28 melanoma = system: SK-MEL-28 melanoma

Measured: growth

COc1ccc2c(c1)CCc1[nH]nc(-c3cc(OC)c(OC)c(OC)c3)c1-2
active: DU-145 prostate 7.06% | K-562 leukemia 7.23% | SF-295 CNS 1.46% | SF-539 CNS 0.378% | M14 melanoma 4.46% | HT29 colon 0.652% | U251 CNS 5.42% | SK-MEL-5 melanoma -54.2% | LOX IMVI melanoma 5.34%
inactive: MALME-3M melanoma 69.8% | MDA-MB-231 breast 19.2% | RXF 393 renal 22.6% | SF-268 CNS 17.8% | UACC-257 melanoma 38.2% | HCT-15 colon 10.3% | SNB-75 CNS 36.7% | SNB-19 CNS 28.7% | PC-3 prostate 12.6% | UACC-62 melanoma 28.8% | SK-MEL-28 melanoma 58%

O=C1/C(=C2\SC(=S)N(C3CC3)C2=O)SC(=S)N1C1CC1
inactive: DU-145 prostate 105% | K-562 leukemia 103% | MALME-3M melanoma 99.2% | MDA-MB-231 breast 101% | RXF 393 renal 97.3% | SF-268 CNS 95.1% | SF-295 CNS 98.6% | SF-539 CNS 103% | UACC-257 melanoma 94.9% | M14 melanoma 96.3% | HCT-15 colon 101% | HT29 colon 107% | SNB-75 CNS 81.9% | SNB-19 CNS 99.2% | U251 CNS 99.6% | PC-3 prostate 92% | SK-MEL-5 melanoma 97.4% | UACC-62 melanoma 94.6% | LOX IMVI melanoma 88.8% | SK-MEL-28 melanoma 106%

Cc1cccc2c1C[C@@]1(C2=O)C(c2ccc(C(C)(C)C)cc2)=NOS1=O (some centres not stated)
inactive: DU-145 prostate 103% | K-562 leukemia 77.8% | MALME-3M melanoma 93.3% | MDA-MB-231 breast 86.1% | RXF 393 renal 100% | SF-268 CNS 94.7% | SF-295 CNS 99.2% | SF-539 CNS 108% | UACC-257 melanoma 95.8% | M14 melanoma 88.8% | HCT-15 colon 72.1% | HT29 colon 98.1% | SNB-75 CNS 101% | SNB-19 CNS 93.5% | U251 CNS 88.2% | SK-MEL-5 melanoma 90.3% | UACC-62 melanoma 73.8% | LOX IMVI melanoma 76.6% | SK-MEL-28 melanoma 110%

CCOC(=O)c1c(C)c2c(n1Cc1ccccc1)CSCC2=O
active: MALME-3M melanoma -16.3% [100 µM] | MDA-MB-231 breast -2.2% [100 µM] | SF-295 CNS 3.06% [100 µM] | SF-539 CNS -23.7% [100 µM] | M14 melanoma -16% [100 µM] | HT29 colon 7.91% [100 µM] | SNB-75 CNS -13.9% [100 µM] | SK-MEL-5 melanoma -86.5% [100 µM] | UACC-62 melanoma -35.4% [100 µM] | LOX IMVI melanoma -24.4% [100 µM]
inactive: DU-145 prostate 30.8% [100 µM] | K-562 leukemia 18.6% [100 µM] | RXF 393 renal 17.1% [100 µM] | SF-268 CNS 21.4% [100 µM] | UACC-257 melanoma 21.9% [100 µM] | HCT-15 colon 11.7% [100 µM] | SNB-19 CNS 13.8% [100 µM] | U251 CNS 17.5% [100 µM] | SK-MEL-28 melanoma 27.8% [100 µM]

CS(=O)(=O)c1ccc(NC(=O)c2ccccc2)nc1
inactive: DU-145 prostate 108% | K-562 leukemia 100% | MALME-3M melanoma 108% | MDA-MB-231 breast 99.1% | RXF 393 renal 106% | SF-268 CNS 107% | SF-295 CNS 106% | SF-539 CNS 104% | UACC-257 melanoma 95.6% | M14 melanoma 115% | HCT-15 colon 104% | HT29 colon 83.6% | SNB-75 CNS 104% | SNB-19 CNS 95.7% | U251 CNS 102% | SK-MEL-5 melanoma 101% | UACC-62 melanoma 95.4% | LOX IMVI melanoma 98.6%

Cc1cn(-c2cc(NC(=O)c3cncc(C#Cc4c(N)ncc5ccc(F)cc45)c3)cc(C(F)(F)F)c2)cn1
active: K-562 leukemia 3.34% | HT29 colon 8.94%
inactive: DU-145 prostate 70.5% | MALME-3M melanoma 21.5% | MDA-MB-231 breast 27.1% | RXF 393 renal 62.7% | SF-268 CNS 64.6% | SF-295 CNS 85.2% | SF-539 CNS 51.5% | UACC-257 melanoma 52.9% | M14 melanoma 26.6% | HCT-15 colon 49.9% | SNB-75 CNS 76.8% | SNB-19 CNS 91.9% | PC-3 prostate 71.7% | SK-MEL-5 melanoma 27.4% | UACC-62 melanoma 33.8% | LOX IMVI melanoma 23% | SK-MEL-28 melanoma 42.4%

CC1=C(CCC(C)NCc2ccc(OCCCN3CCCCC3)cc2)C(C)(C)CCC1 (configuration not stated)
active: DU-145 prostate -49.1% | K-562 leukemia -46.6% | MALME-3M melanoma -80.5% | MDA-MB-231 breast -73.4% | RXF 393 renal -89.1% | SF-268 CNS -76.8% | SF-295 CNS -70% | SF-539 CNS -85.3% | UACC-257 melanoma -76.1% | M14 melanoma -81% | HCT-15 colon -67.2% | HT29 colon -81.9% | SNB-75 CNS -59.7% | SNB-19 CNS -45.7% | PC-3 prostate -56.1% | SK-MEL-5 melanoma -94.6% | UACC-62 melanoma -77% | LOX IMVI melanoma -88.7% | SK-MEL-28 melanoma -83.4%

C=C1C(=O)O[C@H]2[C@H]1CC/C(COC(=O)CSCSCC(=O)OC/C1=C/CC[C@@]3(C)O[C@H]3[C@H]3OC(=O)C(=C)[C@@H]3CC1)=C\CC[C@@]1(C)O[C@@H]21
active: K-562 leukemia 3.55% | MALME-3M melanoma -4.65% | MDA-MB-231 breast -27.9% | RXF 393 renal -86.7% | SF-539 CNS 3.58% | M14 melanoma 4.26% | HCT-15 colon 0.182% | HT29 colon -3.63% | LOX IMVI melanoma -48.5% | SK-MEL-28 melanoma -4.58%
inactive: DU-145 prostate 28.3% | SF-268 CNS 20.7% | SF-295 CNS 70.3% | UACC-257 melanoma 34.1% | SNB-75 CNS 60.4% | SNB-19 CNS 54% | U251 CNS 10.8% | SK-MEL-5 melanoma 66.1% | UACC-62 melanoma 24.2%

Cc1ccc(C)c2c(C)c(C(=O)Nc3cccc(-n4cccn4)c3)oc12
inactive: DU-145 prostate 76.5% [50 µM] | K-562 leukemia 37.1% [50 µM] | MALME-3M melanoma 67.6% [50 µM] | MDA-MB-231 breast 76.9% [50 µM] | RXF 393 renal 79.6% [50 µM] | SF-268 CNS 67.4% [50 µM] | SF-295 CNS 66% [50 µM] | SF-539 CNS 85.2% [50 µM] | UACC-257 melanoma 92.9% [50 µM] | M14 melanoma 63.5% [50 µM] | HCT-15 colon 49% [50 µM] | HT29 colon 48.2% [50 µM] | SNB-75 CNS 86.6% [50 µM] | SNB-19 CNS 87.2% [50 µM] | PC-3 prostate 38.8% [50 µM] | SK-MEL-5 melanoma 44.3% [50 µM] | UACC-62 melanoma 73.9% [50 µM] | LOX IMVI melanoma 62.2% [50 µM] | SK-MEL-28 melanoma 86.7% [50 µM]

Cc1ccc(-c2nc(N3CCNCC3)c3oc(-c4ccc(C)cc4)nc3n2)cc1
inactive: DU-145 prostate 11.9% | MALME-3M melanoma 93.6% | RXF 393 renal 73.4% | SF-268 CNS 28.5% | SF-295 CNS 108% | SF-539 CNS 95.8% | UACC-257 melanoma 103% | SNB-75 CNS 89% | SNB-19 CNS 39.1% | SK-MEL-5 melanoma 96.5% | UACC-62 melanoma 95.4% | SK-MEL-28 melanoma 83.6%
active: K-562 leukemia -75% | MDA-MB-231 breast -72.1% | M14 melanoma -94.3% | HCT-15 colon -88% | HT29 colon -94.7% | PC-3 prostate -90.2% | LOX IMVI melanoma -79.6%

O=C(Nc1ccc(Br)cc1)C1=NCCCCN1
inactive: DU-145 prostate 85.1% | K-562 leukemia 50.8% | MALME-3M melanoma 104% | MDA-MB-231 breast 92.1% | RXF 393 renal 110% | SF-268 CNS 79.6% | SF-295 CNS 98.2% | SF-539 CNS 90.9% | UACC-257 melanoma 100% | M14 melanoma 81.6% | HCT-15 colon 62.2% | HT29 colon 86% | SNB-75 CNS 88.6% | SNB-19 CNS 97.3% | PC-3 prostate 74.4% | SK-MEL-5 melanoma 93.3% | UACC-62 melanoma 58.8% | LOX IMVI melanoma 35.5% | SK-MEL-28 melanoma 114%

CCN1CCN(c2cc(C)nc(N(CCNc3ccnc4cc(Cl)ccc34)Cc3ccc4c(c3)OCO4)n2)CC1
active: K-562 leukemia -48.4% | MALME-3M melanoma -65.8% | MDA-MB-231 breast -42.4% | RXF 393 renal -82.5% | SF-268 CNS 7.14% | SF-295 CNS -63.5% | SF-539 CNS -71.2% | UACC-257 melanoma -59.9% | M14 melanoma -66.5% | HCT-15 colon -28.8% | HT29 colon -37.9% | SNB-75 CNS -75.3% | SK-MEL-5 melanoma -95.8% | UACC-62 melanoma -32.2% | LOX IMVI melanoma -80.3% | SK-MEL-28 melanoma -65.6%
inactive: DU-145 prostate 26.5% | SNB-19 CNS 29.7% | PC-3 prostate 20%

COc1ccc(/C=C2\CN(C(=O)C(Cl)Cl)C/C(=C\c3ccc(OC)cc3)C2=O)cc1
active: DU-145 prostate -11.2% | K-562 leukemia 2.32% | MALME-3M melanoma -33.9% | MDA-MB-231 breast 3.8% | RXF 393 renal -68.2% | SF-295 CNS -25.1% | SF-539 CNS -40% | M14 melanoma -39% | HCT-15 colon -14.4% | HT29 colon 5.9% | SNB-19 CNS -10.9% | U251 CNS -68.2% | SK-MEL-5 melanoma -41% | UACC-62 melanoma -66% | LOX IMVI melanoma -77.8% | SK-MEL-28 melanoma -12.5%
inactive: SF-268 CNS 23.6% | UACC-257 melanoma 22.8% | SNB-75 CNS 21%

[2H]C([2H])([2H])Oc1ccc(F)cc1/C=C/C(=O)/C=C(/C=C/c1cc(F)ccc1OC([2H])([2H])[2H])OB(F)F
inactive: DU-145 prostate 85.1% | K-562 leukemia 47.6% | MALME-3M melanoma 68.7% | MDA-MB-231 breast 98.4% | RXF 393 renal 100% | SF-268 CNS 98.6% | SF-295 CNS 101% | SF-539 CNS 113% | UACC-257 melanoma 78.7% | M14 melanoma 70.1% | HCT-15 colon 63.8% | HT29 colon 80.2% | SNB-75 CNS 94% | SNB-19 CNS 94.9% | U251 CNS 43.3% | SK-MEL-5 melanoma 94.5% | UACC-62 melanoma 68.8% | LOX IMVI melanoma 57.1% | SK-MEL-28 melanoma 94.2%
